In PubChem BioAssay:
The source made the active and inactive calls. The rule behind the calls is not given here.

Target: Pantothenate synthetase (Mycobacterium tuberculosis (strain ATCC 25618 / H37Rv)) (UniProt P9WIL5)
Assay: Coupled enzyme confirmation of inhibitors against recombinant Mtb PanC (AID 375);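 note: 0% = full reaction with vehicle and 100% = no enzyme background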
Conditions: coupled enzyme assay; at 10 µM, active compounds read high

Sequence of Pantothenate synthetase (Mycobacterium tuberculosis (strain ATCC 25618 / H37Rv)) (P9WIL5 whole entry, looked up): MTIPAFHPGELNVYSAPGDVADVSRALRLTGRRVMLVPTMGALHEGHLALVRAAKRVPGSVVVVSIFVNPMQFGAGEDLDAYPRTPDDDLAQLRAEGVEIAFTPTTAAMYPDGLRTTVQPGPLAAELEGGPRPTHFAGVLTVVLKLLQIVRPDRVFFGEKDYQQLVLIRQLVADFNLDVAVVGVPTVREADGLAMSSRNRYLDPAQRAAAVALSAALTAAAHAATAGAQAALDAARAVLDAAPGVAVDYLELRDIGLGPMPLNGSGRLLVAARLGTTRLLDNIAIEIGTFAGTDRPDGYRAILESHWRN

SMILES | inhibition
CCOC(=O)CN1CC23C=CC(O2)C(C(=O)Nc2ccc(C(C)=O)cc2)C3C1=O (stereo not given) | 6% (inactive)
CCc1ccc(NC(=O)c2cc(-c3ccco3)on2)cc1 | 4% (inactive)
O=C1CCCN1CCCNc1ncnc2c1[nH]c1ccc(Cl)cc12 | 9% (inactive)
CCCCn1cnc2c1c(=O)n(C)c(=O)n2C | 2% (inactive)
O=C1CCn2nc(-c3ccc(Cl)cc3)cc2N1 | 0% (inactive)
CCN(C(=O)CCc1nc(-c2ccccc2F)no1)c1cc(OC)ccc1OC | 0% (inactive)
c1ccc(CN2CCN(c3ncnc4c3[nH]c3ccccc34)CC2)cc1 | 5% (inactive)
COc1ccc2oc(=O)c(C(=O)N3CCN(c4ccccc4F)CC3)cc2c1 | 0% (inactive)
Cc1cccc(-c2cc3nc4c(c(N5CCC6(CC5)OCCO6)n3n2)CCCC4)c1 | 4% (inactive)
CN1CC(=O)N(CC(=O)NCCc2ccc(F)cc2)c2ccccc2C1=O | 0% (inactive)
O=C(CSc1nc2ncccc2[nH]1)Nc1ccc2c(c1)OCCO2 | 0% (inactive)
CC(Sc1nnnn1-c1ccccc1)C(=O)Nc1ccc(Cl)cn1 (stereo not given) | 2% (inactive)
c1ccc2c(c1)ccc1nnc(-c3ccc4c(c3)OCO4)n12 | 2% (inactive)
Cc1ccc2cc(CN(CC(C)C)C(=O)C3CCCO3)c(=O)[nH]c2c1 (stereo not given) | 0% (inactive)
CC(C)(Oc1ccc(Cl)cc1)C(=O)NCc1ccncc1 | 3% (inactive)
COc1ccccc1C(=O)OCn1nnc2ccccc2c1=O | 0% (inactive)
O=C(NCc1cccnc1)c1ccc2c(c1)OCO2 | 0% (inactive)
CC1CCC(NC(=O)C2(C)CCC(=O)N2Cc2cccnc2)CC1 (stereo not given) | 0% (inactive)
COc1ccc(COC(=O)c2n[nH]c3ccccc23)cc1F | 0% (inactive)
COc1cccc(Nc2cc(C)nc3ccccc23)c1 | 1% (inactive)

SMILES | inhibition
Cc1nc2sc(C(c3ccccc3)N3CCN(c4ccccc4F)CC3)c(O)n2n1 (stereo not given) | 0% (inactive)
CN(C)CCN(Cc1ccccc1)c1ccccn1 | 5% (inactive)
Cc1nc2sc(C(c3cccc(F)c3)N3CCOCC3)c(O)n2n1 (stereo not given) | 0% (inactive)
CCCCn1c(SCC(=O)c2ccc3c(c2)OCCO3)nnc1-c1ccco1 | 4% (inactive)
CCOC(=O)c1cc(C)sc1N1C(=O)C2C3C=CC(C3)C2C1=O (stereo not given) | 0% (inactive)
CC(C)(C)c1cc(C(=S)N2CCN(CCO)CC2)cc(C(C)(C)C)c1O | 5% (inactive)
COc1cc(NC(=O)Nc2cccc(C(C)=O)c2)cc(OC)c1OC | 0% (inactive)
O=c1c2c3nc4ccccc4nc3n(CC3CCCO3)c2ncn1CCc1ccccc1 (stereo not given) | 9% (inactive)
COc1cccc2cc(C(=O)N3CCc4ccccc43)c(=O)oc12 | 1% (inactive)
CN(C)CCCN1C(=O)c2oc3ccccc3c(=O)c2C1c1cccs1 (stereo not given) | 0% (inactive)
Cc1cc(Cn2ccnc2)c(C)cc1Cn1ccnc1 | 1% (inactive)
Cc1ccc(-c2noc(CN3C(C)CCCC3C)n2)cc1 (stereo not given) | 0% (inactive)
COC(=O)CN(c1ccc(F)cc1)S(=O)(=O)c1ccccc1 | 0% (inactive)
COc1cc(NC(=O)c2cc(CC(C)C)on2)c(OC)cc1Cl | 5% (inactive)
Clc1ccc(C2Nc3ccccc3-n3cccc32)cc1 (stereo not given) | 0% (inactive)
Cc1cc(=O)n(C)c(=O)n1CCCNc1ccccc1 | 2% (inactive)
Cc1ccc(N(CC2=NCCN2)c2cccc(O)c2)cc1 | 1% (inactive)
COC(=O)c1c(N)nc(C)n1-c1ccc(OC)cc1 | 0% (inactive)
CCc1cc(=O)n2[nH]c(C)c(-c3ccccc3OC)c2n1 | 4% (inactive)
CC1CCCCN1CCNC(=O)C1CCN(S(=O)(=O)c2cccc3cccnc23)CC1 (stereo not given) | 0% (inactive)
